# Assay outcomes as filed in PubChem BioAssay.
# Shown are actives, neighbours in structure and some others; about 7.3% of the full set was active somewhere.
# HCMV antiviral: human cytomegalovirus inhibition; HFF cells, HCMV-luciferase reporter, 72 h; active compounds read low; activity change, negative = inhibition, % at 57.5 µM; 4.5% of 410,000 active; AID 1259415; in the data active = activity change below about -60%; inconclusive = no clear call, values can overlap the other calls; inactive = above about -39%
#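 HFF cells seeded 16 h at 37C, treated with compounds, infected with luciferase-reporter HCMV at MOI 1 PFU/cell; luciferase read at 72 h post infection, normalized to buffer-only and Salinomycin controls.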
# HCV inhibitor: HCV inhibition; Huh7.5.1 HCVcc-Cre infection, luciferase reporter, 44 h; Potency, µM (top dose mostly 41.8 µM), for inactives: top-dose activity change, negative = inhibition, hits mostly inhibitors; 3.4% of 340,000 active; active = well fitted inhibition curve with a large enough effect; inconclusive = small, poorly fitted or top-dose-only effect, or another doubt; inactive = no such curve, though single readings can be large or run the other way; also: potency is read from the fitted curve at half-maximal effect
#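 Antiviral activity was scored by luciferase reporter output from cells infected with HCVcc-Cre (~0.5 moi) in presence of compound, 44 h infection period, cells seeded 1,000/well 4 h prior.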
# FMDV inh: antivirals against foot and mouth disease virus | FMDV antiviral cell-based qHTS | AID 1159524 | 1.2% of 410,000 active | Potency, µM (top dose mostly 57.9 µM), without a hit: at the highest dose activity change, negative = inhibition, most hits filed as inhibitors; calls by dose curve; tested in HEK293T cells; also: read-out not given here; potency is read from the fitted curve at half-maximal effect; nearly all actives have a fitted effect of over 45% in size
# VACV mCherry inh: vaccinia inhibition (mCherry reporter); Vaccinia virus mCherry reporter infection, fluorescence; 0.63% of 310,000 active; Potency, µM (top dose mostly 36.5 µM), for inactives: at the highest dose activity change, negative = inhibition, usual class: inhibitors; calls by dose curve; tested in A549 cells; also: potency is read from the fitted curve at half-maximal effect; nearly all actives have a fitted effect of over 35% in size
# VACV Venus inh: inhibitors of vaccinia virus (Venus reporter). Vaccinia virus Venus reporter expression, fluorescence. Potency, µM (doses to about 36.5 µM), for inactives: at the highest dose activity change, negative = inhibition, usual class: inhibitors. 0.46% of 330,000 active. AID 720580; calls by dose curve; tested in A549 cells; also: potency is read from the fitted curve at half-maximal effect; nearly all actives have a fitted effect of over 30% in size
# Starred values were filed as active, the others as inactive; i = inactive; ? = inconclusive; . = no result given; [ ] = remark or other dose. % is scaled to controls: 0 for no effect and ±100 for the full control effect.
SMILES,HCMV antiviral,HCV inhibitor,FMDV inh,VACV mCherry inh,VACV Venus inh
CCSc1ccccc1C(=O)N1CCN(c2ccccc2F)CC1,-103*,6%,4%,.,.
COC(=O)C1=CN(c2ccc(C(C)(C)C)cc2)C(N)=C(C#N)C1c1cccc2ccccc12 (configuration not stated),?,.,-4%,8.9µM*,-12%
CCOC(=O)c1c(C)n(C)c2ccc(OCC(O)CNCCc3ccccc3)cc12 (configuration not stated),-36,13µM*,-14%,.,.
CC(=O)c1c(C)[nH]c(C(=O)OCC(=O)NCCCc2ccccc2)c1C,-13,?,-28%,.,.
CC(NC(=O)CCCCCNC(=O)N1CCn2c1nc1ccccc12)c1ccccc1 (configuration not stated),-73*,14%,-20%,.,.
CN(C)CCN(C)CCc1ccc(Cl)c(Cl)c1,.,.,-11%,-16%,-13%
COC(=O)C1=C(c2ccc3ccccc3c2)C[C@@H]2CC[C@H]1N2C(=O)NC(C)C,-63*,-12%,-3%,-6%,-11%
CCOC(=O)N1CCC(n2c(SCC(=O)N3CCC(C)CC3)nc3ccccc3c2=O)CC1,?,13µM*,?,.,.
CC1(C)CC(C)(c2ccc(O)cc2O)N(c2cccc(Cl)c2)C(=S)N1 (configuration not stated),85,?,5%,.,-11%
Cc1ccc(-c2ocnc2C(=O)Nc2ccccc2NC(=O)c2ccccn2)cc1,?,?,-13%,-20%,-12%
COc1ccc(NC(=O)c2c(NC(=O)c3ccncc3)sc3c2CCC(C(C)(C)C)C3)cc1 (configuration not stated),-38,.,?,10µM*,?
CCOc1ccc(N2C(N)=NC(N)=NC2(C)C)cc1,-68*,3%,0%,0%,?
CCOC(=O)C1CCN(C(=O)c2ccc3c(c2)NC(=O)/C(=C/c2ccccc2)S3)CC1,?,11µM*,-6%,.,.
COc1ccc(-n2nc3ccc(N)cc3n2)cc1,73,.,-23%,-6%,-16%
COC(C(=O)Nc1ccc(S(=O)(=O)N2CCCCC2)cc1)c1ccccc1 (configuration not stated),-16,-29%,12%,-12%,-17%
O=C(COC(=O)/C=C/c1ccc2c(c1)OCO2)NCc1ccc(F)cc1,-64*,.,-25%,i,-12%
CC(C)CCCC(C)NC(=O)c1cc(S(=O)(=O)N2CCCCC2)ccc1N1CCOCC1 (configuration not stated),-6,11µM*,-21%,.,.
O=S(=O)(Nc1ccc(-c2ccc(N3CCCC3)nn2)cc1)c1ccc(OC(F)(F)F)cc1,28,.,20%,-15%,-17%
CCOC(=O)C1CCN(C(=O)COc2cccc(C)c2)CC1,-3,6%,.,4µM*,-9%
CN1CCN(C(=O)c2ccc3c(c2)NC(=O)/C(=C/c2ccccc2)S3)CC1,-69*,11µM*,-10%,.,.
Cc1c(C(=O)N(C)Cc2ccccc2)sc2nc(-c3ccc(F)cc3)cn12,-82*,.,2%,?,?
COc1cc(OC)c(N(C)C(=O)Nc2cn(CC(C)C)c(=O)c3ccccc23)cc1Cl,-20,.,34%,8%,-1%
CC1Cc2cc(S(=O)(=O)NCCc3ccc(Cl)cc3)ccc2N1C(=O)C1CCC1 (configuration not stated),-6,.,51%,-20%,-8%
C=C1C=C(C(F)F)n2ncc(C(=O)NCc3ccccc3OC)c2N1,.,.,.,-29%,-19%
CCOC(=O)CSc1nc(CC)nc2ccccc12,-16,-25%,.,-16%,-6%
SMILES,HCMV antiviral,HCV inhibitor,FMDV inh,VACV mCherry inh,VACV Venus inh
COc1ccc(NC(=O)CSCC(=O)N(C)CC(=O)Nc2c(C)cccc2C)cc1,-102*,6%,1%,.,.
CCOC(=O)[C@]12Cc3cc(OC)ccc3[C@H]1N(C(C)C)C(=O)c1cc(OC)ccc12,-100*,.,16µM*,?,?
O=C(NCC1Cc2cccc(-c3nccs3)c2O1)c1ccnc(Cl)c1 (configuration not stated),.,.,10%,-10%,-25%
Clc1ccc(CN2C3=NCCCN3c3ccccc32)cc1,-1,?,-26%,.,-16%
COc1ccc(Cn2c(SCC(=O)NCc3ccco3)nc3ccsc3c2=O)cc1,19,2.5µM*,5%,.,.
COC(=O)c1c(C)[nH]c(C(=O)OCc2ccc(F)cc2)c1C,87,?,24%,.,-18%
Clc1cccc(N2Cc3cc(-c4ccccc4)ccc3-n3nncc3C2)c1,-108*,.,?,1%,5%
Cc1cccc(S(=O)(=O)N2[C@@H]3c4cccc(=O)n4C[C@H]2[C@H](CO)[C@H]3C(=O)N(C)C)c1,15,.,.,.,.
O=C(COC(=O)c1cc(S(=O)(=O)N2CCOCC2)ccc1F)c1ccccc1,97,4%,-11%,.,.
O=C(CCc1ccccc1)NNC(=O)CCc1ccccc1,6,-7%,18%,.,.
O=C(CN1C(=O)COc2ccccc21)NCCN1CCOCC1,-75*,4%,5%,18%,2%
Cc1ccc(NC(=O)CC(C)c2ccccc2)cc1S(=O)(=O)N1CCOCC1 (configuration not stated),-34,?,?,i,-13%
O=C(Nc1cccnc1)c1ccc(-c2cc(Cl)ccc2Cl)o1,1,11µM*,3%,-23%,-15%
COc1ccc(N2CCN(c3nc(-c4cccs4)nc4ccccc34)CC2)cc1,?,11µM*,?,-27%,-10%
O=C(Nc1ccccc1)c1ccc(S(=O)(=O)NCc2cccnc2)cc1,-5,8.9µM*,?,-25%,-8%
O=C(COc1ccccc1)N1CCN(c2ccc([N+](=O)[O-])c(N3CCCCC3)c2)CC1,-7,7.1µM*,.,-13%,-12%
CC1=C(C(=O)NCc2cccc(Br)c2)C2(CCCCC2)OC1=O,-12,.,-29%,-10%,-5%
COC(C(=O)Nc1ccc(S(=O)(=O)Nc2cccc3ccccc23)cc1)c1ccccc1 (configuration not stated),-88*,-2%,0%,i,-13%
CCCCNc1nc2sc3c(c2c(=O)n1-c1cccc(Cl)c1)CCN(C)C3,-6,4µM*,1%,-2%,-17%
O=C(Nc1ccc(S(=O)(=O)NCCc2ccccc2)cc1)c1ccncc1,-20,11µM*,21%,.,.
COCC(=O)N1CCC2(CCCN(C(=O)Nc3ccc(OC)cc3)C2)CC1,.,.,1%,.,.
CCOc1ccc(NC(=O)COC(=O)CCN2C(=O)C3CC=CCC3C2=O)cc1OCC (configuration not stated),0,?,-7%,-12%,-3%
CCOc1ccc(NC(=O)c2ccncc2)cc1,13,14%,15%,-12%,-9%
COCc1cc(N2CCN(C(=O)OC(C)(C)C)C[C@H]2C)ccc1N1CC[C@@H](O)C1,-20,.,.,.,.
Cc1cc(Cl)ccc1NC(=O)CN1CCCC1,6,-13%,-12%,i,-11%
CC(C)(C)c1ccc(C(=O)NCCC(=O)NCc2ccc(F)cc2)cc1,-82*,.,-24%,i,-13%
COC(=O)CNC(=O)/C=C/c1cc(Br)ccc1OC,-17,?,-14%,-1%,-20%
CCCCCc1c2c(cc(O)c1C(=O)O)OC(=O)c1cc(C(=O)CCCC)c(OC)cc1O2,6,0.5µM*,?,-10%,-8%
Cc1ccc(C)c(OCCC(=O)N2CCN(S(=O)(=O)c3cc(C)ccc3C)CC2)c1,-1,?,-28%,-27%,-20%
Cc1ccc2nc3n(c(=O)c2c1)-c1ccccc1C(=O)NC3Cc1ccc(O)cc1 (configuration not stated),-35,-11%,.,.,.
